This excerpt belongs to a sample that is enriched for the strongest signals.
How the values were obtained:
Experiment in all cases: glycan array binding signal (z-score within array); higher = stronger binding
Details in all cases: glycan notation: IUPAC condensed, linker removed
[1] = target: GalNAc(a1-3)Fuc(a1-2)Gal(b1-4)GlcNAc(b1-3)[GalNAc(a1-3)Fuc(a1-2)Gal(b1-4)GlcNAc(b1-6)]GalNAc
Procedure, shortened: (§1)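 From the Consortium for Functional Glycomics database, 3228 arrays were curated, keeping only those whose protein sequence was available. Binding is given as a within-array Z-score averaged across arrays sharing a protein sequence and across linkers. Negative Z-scores can be read as non-binding.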

[2] = target: GalNAc(b1-3)GlcNAc
Procedure, shortened: as §1

[3] = target: GalNAc(b1-4)Gal(b1-4)Glc
Procedure, shortened: as §1

[4] = target: GlcNAc(a1-4)Gal(b1-4)GlcNAc(b1-3)Gal(b1-4)GlcNAc
Procedure, shortened: as §1

[5] = target: GlcNAc(b1-3)Fuc
Procedure, shortened: as §1

[6] = target: GlcNAc(b1-3)Gal(b1-4)GlcNAc(b1-3)Gal(b1-4)GlcNAc(b1-2)Man(a1-3)[GlcNAc(b1-3)Gal(b1-4)GlcNAc(b1-3)Gal(b1-4)GlcNAc(b1-2)Man(a1-6)]Man(b1-4)GlcNAc(b1-4)GlcNAc
Procedure, shortened: as §1

[7] = target: GlcNAc(b1-3)Gal(b1-4)GlcNAc(b1-6)[Gal(b1-3)]GalNAc
Procedure, shortened: as §1

[8] = target: GlcNAc(b1-3)GalNAc
Procedure, shortened: as §1

[9] = target: Man(a1-3)[Man(a1-6)]Man
Procedure, shortened: as §1

[10] = target: Neu5Ac(a2-3)Gal(b1-3)GalNAc(b1-4)[Neu5Ac(a2-3)]Gal(b1-4)Glc
Procedure, shortened: as §1

[11] = target: Neu5Ac(a2-3)Gal(b1-3)[Fuc(a1-4)]GlcNAc(b1-3)Gal(b1-4)[Fuc(a1-3)]GlcNAc
Procedure, shortened: as §1

[12] = target: Neu5Ac(a2-3)Gal(b1-3)[Neu5Ac(a2-3)Gal(b1-4)]GlcNAc
Procedure, shortened: as §1

[13] = target: Neu5Ac(a2-3)Gal(b1-3)]Neu5Ac(a2-3)Gal(b1-4)]GlcNAc
Procedure, shortened: as §1

[14] = target: Neu5Ac(a2-3)Gal(b1-4)GlcNAc(b1-2)Man(a1-3)[GlcNAc(b1-2)Man(b1-4)GlcNAc(b1-2)Man(a1-6)]Man(b1-4)GlcNAc(b1-4)GlcNAc
Procedure, shortened: as §1

[15] = target: Neu5Ac(a2-3)Gal(b1-4)GlcNAc(b1-2)Man(a1-3)[Neu5Ac(a2-3)Gal(b1-4)GlcNAc(b1-2)Man(a1-6)]Man(b1-4)GlcNAc(b1-4)GlcNAc
Procedure, shortened: as §1

[16] = target: Neu5Ac(a2-3)Gal(b1-4)GlcNAc(b1-2)Man(a1-3)[Neu5Ac(a2-3)Gal(b1-4)GlcNAc(b1-2)Man(a1-6)]Man(b1-4)GlcNAc(b1-4)[Fuc(a1-6)]GlcNAc
Procedure, shortened: as §1

[17] = target: Neu5Ac(a2-3)Gal(b1-4)GlcNAc(b1-2)[Neu5Ac(a2-3)Gal(b1-4)GlcNAc(b1-4)]Man(a1-3)[GlcNAc(b1-4)][Neu5Ac(a2-3)Gal(b1-4)GlcNAc(b1-2)[Neu5Ac(a2-3)Gal(b1-4)GlcNAc(b1-6)]Man(a1-6)]Man(b1-4)GlcNAc(b1-4)GlcNAc
Procedure, shortened: as §1

[18] = target: Neu5Ac(a2-3)Gal(b1-4)GlcNAc(b1-2)[Neu5Ac(a2-3)Gal(b1-4)GlcNAc(b1-4)]Man(a1-3)[GlcNAc(b1-4)][Neu5Ac(a2-3)Gal(b1-4)GlcNAc(b1-4)Man(a1-6)]Man(b1-4)GlcNAc(b1-4)GlcNAc
Procedure, shortened: as §1

[19] = target: Neu5Ac(a2-3)Gal(b1-4)GlcNAc(b1-2)[Neu5Ac(a2-3)Gal(b1-4)GlcNAc(b1-6)]Man(a1-6)[Neu5Ac(a2-3)Gal(b1-4)GlcNAc(b1-2)Man(a1-3)][GlcNAc(b1-4)]Man(b1-4)GlcNAc(b1-4)GlcNAc
Procedure, shortened: as §1

[20] = target: Neu5Ac(a2-3)Gal(b1-4)GlcNAc(b1-6)[Neu5Ac(a2-3)Gal(b1-3)]GalNAc
Procedure, shortened: as §1

[21] = target: Neu5Ac(a2-3)Gal(b1-4)[Fuc(a1-3)]GlcNAc(b1-3)Gal
Procedure, shortened: as §1

[22] = target: Neu5Ac(a2-3)Gal(b1-4)[Fuc(a1-3)]GlcNAc(b1-3)Gal(b1-4)[Fuc(a1-3)]GlcNAc(b1-3)Gal(b1-4)[Fuc(a1-3)]GlcNAc
Procedure, shortened: as §1

[23] = target: Neu5Ac(a2-3)Gal6S(b1-4)GlcNAc
Procedure, shortened: as §1

[24] = target: Neu5Ac(a2-3)Gal6S(b1-4)[Fuc(a1-3)]GlcNAc
Procedure, shortened: as §1

[25] = target: Neu5Ac(a2-6)Gal(b1-4)GlcNAc(b1-2)[Neu5Ac(a2-6)Gal(b1-4)GlcNAc(b1-4)]Man(a1-3)[GlcNAc(b1-4)][Neu5Ac(a2-6)Gal(b1-4)GlcNAc(b1-4)Man(a1-6)]Man(b1-4)GlcNAc(b1-4)GlcNAc
Procedure, shortened: as §1

[26] = target: Neu5Ac(a2-6)GalNAc
Procedure, shortened: as §1

[27] = target: Neu5Gc(a2-3)Gal(b1-4)Glc
Procedure, shortened: as §1

[28] = target: Neu5Gc(a2-3)Gal(b1-4)GlcNAc
Procedure, shortened: as §1

B1: Siglec-F (Mus musculus), Q920G3 (protein)
chain: MRWAWLLPLLWAGCLATDGYSLSVTGSVTVQEGLCVFVACQVQYPNSKGPVFGYWFREGANIFSGSPVATNDPQRSVLKEAQGRFYLMGKENSHNCSLDIRDAQKIDTGTYFFRLDGSVKYSFQKSMLSVLVIALTEVPNIQVTSTLVSGNSTKLLCSVPWACEQGTPPIFSWMSSALTSLGHRTTLSSELNLTPRPQDNGTNLTCQVNLPGTGVTVERTQQLSVIYAPQKMTIRVSWGDDTGTKVLQSGASLQIQEGESLSLVCMADSNPPAVLSWERPTQKPFQLSTPAELQLPRAELEDQGKYICQAQNSQGAQTASVSLSIRSLLQLLGPSCSFEGQGLHCSCSSRAWPAPSLRWRLGEGVLEGNSSNGSFTVKSSSAGQWANSSLILSMEFSSNHRLSCEAWSDNRVQRATILLVSGPKVSQAGKSETSRGTVLGAIWGAGLMALLAVCLCLIFFTVKVLRKKSALKVAATKGNHLAKNPASTINSASITSSNIALGYPIQGHLNEPGSQTQKEQPPLATVPDTQKDEPELHYASLSFQGPMPPKPQNTEAMKSVYTEIKIHKC
glycan array binding signal (z-score) [1]: -0.088 | glycan array binding signal (z-score) [2]: -0.154 | glycan array binding signal (z-score) [3]: -0.099 | glycan array binding signal (z-score) [4]: -0.146 | glycan array binding signal (z-score) [5]: -0.135 | glycan array binding signal (z-score) [6]: -0.064 | glycan array binding signal (z-score) [7]: -0.15 | glycan array binding signal (z-score) [8]: -0.12 | glycan array binding signal (z-score) [9]: -0.113 | glycan array binding signal (z-score) [10]: 3.76 | glycan array binding signal (z-score) [11]: -0.066 | glycan array binding signal (z-score) [12]: 2.46 | glycan array binding signal (z-score) [13]: 3.65 | glycan array binding signal (z-score) [14]: 2.11 | glycan array binding signal (z-score) [15]: 1.94 | glycan array binding signal (z-score) [16]: 2.76 | glycan array binding signal (z-score) [17]: 8.27 | glycan array binding signal (z-score) [18]: 5.53 | glycan array binding signal (z-score) [19]: 5.76 | glycan array binding signal (z-score) [20]: 0.072 | glycan array binding signal (z-score) [21]: -0.088 | glycan array binding signal (z-score) [22]: -0.109 | glycan array binding signal (z-score) [23]: 13.2 | glycan array binding signal (z-score) [24]: 12.9 | glycan array binding signal (z-score) [25]: -0.097 | glycan array binding signal (z-score) [26]: -0.113 | glycan array binding signal (z-score) [27]: -0.118 | glycan array binding signal (z-score) [28]: -0.126

From the supplement of paper PMC8728848
